The campaign covered roughly 53,000 sequences. About 3,700 (7%) were called active.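 The calls were made as follows: active = gene knockdowns whose robust z-score for IL-1 alpha signal is at least 2 or at most -2, so actives lie on both sides; inactive = the rest.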 This excerpt belongs to a sample that is enriched for actives.
test: Components of the Cytosolic LPS Sensing Pathway: Gene Identification via Genome-wide siRNA Screen; settings: RAW264.7 macrophages, IL-1a HTRF, actives lie on both sides, screened at 100 nM (by protocol), cells primed 5 h with Pam3CSK4 first
Description: Non-canonical inflammasome activation by cytosolic LPS is a critical component of the host response to Gram-negative bacterial infection, however we lack a comprehensive understanding of the cellular processes that control this pathway. Here we describe a genome-wide siRNA screen to identify genes regulating the mouse macrophage IL-1 alpha response to cytosolic LPS.
RAW264.7 cells were maintained in complete DMEM media, comprising DMEM with 4.5 g/L glucose, 10% FBS (Gemini Bio-Products, West Sacramento, CA), 2 mM Glutamine (Lonza) and 20 mM HEPES (Lonza), hereafter complete DMEM.
The RNAi screen was conducted in 384-well format using the Ambion Silencer Mouse Genome siRNA Library (#4391425), which consists of three unique, nonoverlapping, nonpooled siRNAs for each of 17,000 gene targets. siRNA reagents ([…]) were stamped into 384-well white flat-bottom microplates (Corning, 3570) using a Velocity11 VPrep liquid handling system (Agilent) integrated into a BioCel robotic platform (Agilent) in columns 1-22, leaving columns 23-24 empty for negative (Ambion, Negative control #1) and positive (mouse Casp4) controls, respectively. The median value of each plate's negative control column was used to normalize sample wells, and the positive control was used to assess transfection efficiency and assay performance.
Lipofectamine RNAiMAX Transfection Reagent ([…]; Invitrogen) was added in […] serum-free, antibiotic-free media to plate wells using a Thermo Scientific Matrix WellMate and Microplate Stacker. Plates were incubated for 45 min at room temperature to allow for the sufficient formation of siRNA-lipid complexes. Cells were seeded at a density of 1x10^4 cells per well in 20 microL media containing 20% (vol/vol) FBS without antibiotics. The final concentration of siRNA in each well was 100 nM. Cells were cultured for 48h at 37 degrees C in 5% CO2 before addition of […] of TLR ligand Pam3CSK4 for 5 hours. The medium was then removed, replaced with […] growth media and cell were transfected with […] of LipidA and TransIT-TKO (Mirus) for 24 hour. At the end of the LipidA treatment, […] of supernatant was transferred to a 384 Greiner Bio-one non-binding low volume plate and […] of IL-1a HTRF reagent (Cisbio, 62MIL1APEH) was added and incubated at room temperature overnight. The plates were read on an EnVision plate reader (PerkinElmer). Cell viability was measured by adding 20ul Cell Titer Glo to the original plate and running a luminescence read on the EnVision. The quantified IL-1a signal for each siRNA gene-targeted well was divided by the median of the negative control wells and multiplied by 100 to achieve a negative control normalized value for each well/siRNA. This normalized value was then used to generate a robust z-score by first taking the log of each value and then by subtracting the median and dividing by the […].

| Sequence | z-score |
| --- | --- |
| GCUACGUUUACUGACCACATT against Bcat1 | 1.55 (inactive) |
| GGAGAUAGGAUUGCUUGCATT against Mthfd1l | -2.3 (active) |
| GCUACCCAUGAGCUUUCGATT against S100a3 | 0.495 (inactive) |
| GGCAAAGACGACCUCUCACTT against Vtcn1 | -1.56 (inactive) |
| GGUUCAAUGCUCCCUUCGATT against Ghrl | 0.712 (inactive) |
| GGAAAACUCAUCAUACCAGTT against Ugt3a1 | 0.737 (inactive) |
| GGACUUCAGAGUGGACAUUTT against Sec16b | -0.19 (inactive) |
| GGUAUUCCUCUAGAUCAGATT against Dysf | 0.627 (inactive) |
| GGAUUGGCAACCUCCAUUUTT against Kdm5a | -0.312 (inactive) |
| GGUUAAAUCCCUGAUGUAUTT against Ptdss1 | -0.613 (inactive) |
| GGCACCCAUUCCUAAAAUGTT against Hmgn5 | -0.929 (inactive) |
| CGACAGACAUCGCUAUAAUTT against Gm11437 | -0.296 (inactive) |
| GGACAGUGUAGUCAAAAAATT against Cx3cr1 | 0.149 (inactive) |
| GGUAGACUGAACUUCAGCATT against Larp6 | -1.31 (inactive) |
| GGAUACCAUCCUAGGCCUGTT against Ephx3 | -0.603 (inactive) |
| GCAUCGUCCUCCAAAGAUUTT against Sf3b1 | -3.01 (active) |
| GGUAUGUCUGCAUAAAUGUTT against Cyp2c38 | 2.74 (active) |
| GGCACCUACAUCCUUAUUGTT against Ptprn | -0.16 (inactive) |
| CCUACUUCCGAGGUUUCUUTT against Ifnz | -0.493 (inactive) |
| GGAUGCUGACAAAAAUAUCTT against Iars | 0.447 (inactive) |
| GCGUAACUACUACAUGAAUTT against Ano9 | -2.33 (active) |
| GCCUUAGGCAUUUAGAUUUTT against Zbed4 | 1.33 (inactive) |

| Sequence | z-score |
| --- | --- |
| GGAACUAUCACGUGUUCUATT against Myo7a | 0.837 (inactive) |
| GGAAAUCGAGAGAAAUUCATT against Tead2 | 2.07 (active) |
| GGAAAUCCUGAAGUUUCCUTT against Grk5 | 4.41 (active) |
| GGAAUUCAGUGAAUGUCAUTT against Gapvd1 | -2.28 (active) |
| CGACCUUCAAGGCAAUAUUTT against Anapc2 | -0.573 (inactive) |
| GCAACUCUGAGGUUGCUAGTT against Pgam1 | -0.12 (inactive) |
| GGUUCUUCAGGCCACUGAUTT against Dnaaf2 | 0.982 (inactive) |
| GGUGUGUUAAUUUCUAGAUTT against Frs2 | 0.945 (inactive) |
| GGAGAUGAGGUGAAGUGGATT against Acsm4 | -0.213 (inactive) |
| GGAAUGGAACACAAAUAGCTT against Kdelr2 | 0.191 (inactive) |
| GGAUAUACAAAGGAACGCATT against Wdr20rt | -0.862 (inactive) |
| GGUUAAACUACAACAGUUGTT against Tmco5 | 1.04 (inactive) |
| GCACGCUAUUGGCUAUGAGTT against BC052040 | -0.0182 (inactive) |
| CCUUUUAGGGAAAUUUGCATT against Mcm9 | 0.651 (inactive) |
| GGCAGUUUCUGUGCUAUACTT against Olfr984 | -2.49 (active) |
| GCUAUUGCCUUAGAUCCAUTT against Lrp6 | 0.384 (inactive) |
| GGUGAGUUUUGCUAAAAGUTT against Syp | 0.783 (inactive) |
| GCCACUCACUAUGCUACUCTT against Pnpla2 | -2.62 (active) |
| GGAGAAGCAGAUUCUUCAATT against Calhm6 | -0.0547 (inactive) |
| GGAUCAGUGCCUUUGGCUATT against Rhoc | -1.75 (inactive) |
| CCUCACAAAGCACAAUAUCTT against Sntg1 | -1.46 (inactive) |
| GGCCAUUCAGAAGAUGCAGTT against Snapc2 | -0.852 (inactive) |

| Sequence | z-score |
| --- | --- |
| GCACCAAAUUCACUAGAGUTT against Cd24a | 0.83 (inactive) |
| CCUAAAAAGAGGAAAAGGGTT against Psg29 | -0.254 (inactive) |
| GGCCUUUGGUACAUGUAGUTT against Olfr692 | 0.557 (inactive) |
| GGCACUGUUGUGGCUGAAATT against Coro1a | 1.47 (inactive) |
| GCGACUCACUAUUUGGGCATT against Ell3 | 0.471 (inactive) |
| CCCUACUGUAUUAGAAAACTT against Dnph1 | 2.1 (active) |
| GGCAAUACGUAACAUGCCATT against Slc6a4 | -0.148 (inactive) |
| GGAUGUACUUUGUUAAGGCTT against Tert | 2.78 (active) |
| GCAGAGGAGUUUUCAAUUUTT against Il17rb | 0.997 (inactive) |
| CAGAAUUCAGAUAAUCUUGTT against Defb22 | 1.06 (inactive) |
| CCUAUUGAAAAGCCAAACUTT against Lypd11 | -0.651 (inactive) |
| GGGACAGAUACAGUUCAUGTT against Zan | -0.114 (inactive) |
| CCUAAUCUCUUGUAGGUAUTT against AU018091 | 1.03 (inactive) |
| GGGUUUAUGUUGCCGACUCTT against Setd7 | 2.04 (active) |
| GGGCAAAUUAGAGACCAAGTT against Nwd2 | 0.692 (inactive) |
| GGACUUCUUCUUGUACAACTT against Capn3 | 1.03 (inactive) |
| GGCUUUAGGUAGUAGUCUCTT against Kansl2 | -2.9 (active) |
| GCGAUGAGAUUGUUGCUGUTT against Ttc33 | 2.32 (active) |
| CGGUUCUGGGAAUUCUUUGTT against Olfr624 | -2.11 (active) |
| GUUCGCUGAACACGUCUUCTT against Hpcal1 | 0.549 (inactive) |
| GGCUAUGAAAGUGACAAUCTT against Tsen15 | -2.74 (active) |
| GCAUCGAUCUUGAGUUAGATT against Hebp1 | 0.579 (inactive) |

| Sequence | z-score |
| --- | --- |
| CCUGCUCAGGACGACUUUUTT against Defa20 | -1.63 (inactive) |
| GGAUUCACAUUUCUAAAGCTT against Adcy8 | 1.31 (inactive) |
| GGAGUCUGCUGGUUUAGUGTT against Fmc1 | 0.0551 (inactive) |
| CCAAUUAUUAUCCAAGGGCTT against Slc16a6 | -0.0144 (inactive) |
| GGAGUUGAUAAUAUGGUGGTT against Uck1 | 0.712 (inactive) |
| GCUCUUGAUGUUUAGAGUUTT against Usp17lf | 0.345 (inactive) |
| CCUUGCUCUUUCCAGCUCUTT against Olfr704 | 0.332 (inactive) |
| GCACUGAACUUUCCUGACCTT against Ppdpf | 1.78 (inactive) |
| GGUCAUUGGUUCCUCCCUUTT against C2cd4c | 2.59 (active) |
| CCAAUCCAAUGAAUGUUUCTT against A330070K13Rik | -1.75 (inactive) |
| GGCUUUGAACACCAGUGAATT against Rpp21 | -0.453 (inactive) |
| GCCUUACUUCGGAGUGCUATT against Olfr606 | -4.78 (active) |
| CGAGAAGGAUAUAAUUGUUTT against Klhl18 | 0.449 (inactive) |
| GGCUUAAUUACACAUGUUCTT against Il6 | -1.09 (inactive) |
| GGUUUUUGAGUUUCUGAUUTT against Vps8 | 1.28 (inactive) |
| GCAAGAUCCAGAACACUCATT against Adora1 | -0.781 (inactive) |
| CCUAAAUUUCCAACAGUCCTT against Tmem81 | 2.05 (active) |
| GGAAAACAAGAAAGAUGAATT against Snupn | -1.05 (inactive) |
| GCAGGAAGUACUCCUAUCCTT against Letm2 | -0.861 (inactive) |
| GCAAAGGUUCUAGUUGAUATT against Cct2 | -0.585 (inactive) |
| CCAUCAACCCAUCAUGUGCTT against Pitpnc1 | -1.25 (inactive) |
| GGAAAGGUAAUGCAUCACATT against Rev3l | -1.68 (inactive) |

| Sequence | z-score |
| --- | --- |
| GGGUUUCAACCGUCACCUGTT against Pygl | -1.89 (inactive) |
| GCCUCACUCAGCAAAAGGATT against Ttc9c | -2.09 (active) |
| GGGAAAGACUCAAGGUCCUTT against Olfr586 | 0.774 (inactive) |
| GGAAGAGGCUAUUGCAUCGTT against Atrnl1 | -0.768 (inactive) |
| GGCAUCCACCCUAAGGUCATT against Keap1 | 1.03 (inactive) |
| GCACUUUGGCAUAUUUUCATT against Slc6a15 | -0.391 (inactive) |
| GGCAGUCAAUAGUGGCCUGTT against Bcor | 1.12 (inactive) |
| GGCAACACGAUGCAGCAGUTT against Fam50a | -0.36 (inactive) |
| GGCAUCCACACAGAACAAGTT against Zfp467 | -0.287 (inactive) |
| GCCAGUCAUUCAGUAAAGUTT against Mysm1 | -1.15 (inactive) |
| ACUGUUUAAUCACUGUGGUTT against Olfr891 | -0.994 (inactive) |
| CCCAGAAGAGGUUACAUUUTT against Cd200r4 | 0.0312 (inactive) |
| GGCGAUUUACAACUUUGGATT against H2aw | 0.0941 (inactive) |
| CCUUAACAUGUUUCAUCUATT against Sap30 | 0.584 (inactive) |
| GCGGAUUAACCUCUGUGGCTT against Igfl3 | 0.244 (inactive) |
| GGCGACAUAUUUUUCAAACTT against Fmn1 | -0.506 (inactive) |
| GGAAGUGGAACAGGACGUATT against Caps2 | -1.17 (inactive) |
| GGCAGAUUCAGAAUUGUCUTT against Il17a | -2.58 (active) |
| GCUGUACGAGCAUACUGUGTT against Tnxb | -1.46 (inactive) |
| GGAACAAGAAGACUGUGAATT against Pcnt | -0.519 (inactive) |

From PubChem BioAssay AID1508600 (Functional Genomics Laboratory (NCATS/FGL), 2020)
